Reference: PubChem BioAssay (NCATS)
Where “and” joins values, the source holds several entries; their conditions need not be identical. Equal values may be shown once. Records with an inconclusive call do not appear. Calls of active or inactive are those of the source. Calls follow the shape of the dose curve; as a rule, active = well fitted inhibition curve with a large enough effect; inconclusive = small, poorly fitted or top-dose-only effect; inactive = flat fitted curve, though single readings scatter.

What was measured:
[1] = test system: ICS; assay: qHTS profiling for inhibitors of Plasmodium falciparum proliferation (AID 504749); conditions: P. falciparum in erythrocytes, SYBR Green DNA, 72 h; series mostly up to 28.7 µM
Procedure, shortened: (§1)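 Quantitative HTS: compounds pinned into medium, infected erythrocytes added (0.3% parasitemia, 2.5% hematocrit), 72 h culture at 37 C under 5% CO2. Saponin/Triton lysis with SYBR Green I, overnight RT, then fluorescence read.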

[2] = test system: P93_24; assay: as above; conditions: P. falciparum in erythrocytes, SYBR Green DNA, 72 h; series mostly up to 28.7 µM
Procedure, shortened: as §1

[3] = test system: W2; assay: as above; conditions: P. falciparum in erythrocytes, SYBR Green DNA, 72 h; series mostly up to 28.7 µM
Procedure, shortened: as §1

[4] = test system: HEK293; assay: Cytotoxic Profiling of Annotated Libraries Using Quantitative High-Throughput Screening (AID 1296008); conditions: Five cell lines viability, CellTiter-Glo ATP luminescence, 48-72 h; max response: hits give low values; as to max response: % is scaled to controls: 0 for no effect and ±100 for the full control effect
Procedure, shortened: (§2)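 Compounds were pin-transferred onto cells and incubated 48 or 72 hr at 37 degree Celsius, 95% humidity. CellTiter-Glo was added, plates sat 10 min at room temperature, then ATP-coupled luminescence was imaged as the viability read-out.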

[5] = test system: CRL-7250; assay: as above; conditions: Five cell lines viability, CellTiter-Glo ATP luminescence, 48-72 h; max response: hits give low values
Procedure, shortened: as §2

[6] = test system: HaCat; assay: as above; conditions: Five cell lines viability, CellTiter-Glo ATP luminescence, 48-72 h; max response: hits give low values
Procedure, shortened: as §2

[7] = test system: FAB9; assay: qHTS profiling for inhibitors of Plasmodium falciparum proliferation (AID 504749); conditions: P. falciparum in erythrocytes, SYBR Green DNA, 72 h; series mostly up to 28.7 µM
Procedure, shortened: as §1

[8] = test system: GB4; assay: as above; conditions: P. falciparum in erythrocytes, SYBR Green DNA, 72 h; series mostly up to 28.7 µM
Procedure, shortened: as §1

[9] = test system: HB3; assay: as above; conditions: P. falciparum in erythrocytes, SYBR Green DNA, 72 h; series mostly up to 28.7 µM
Procedure, shortened: as §1

[10] = test system: JCK; assay: as above; conditions: P. falciparum in erythrocytes, SYBR Green DNA, 72 h; series mostly up to 28.7 µM
Procedure, shortened: as §1

[11] = test system: N140; assay: as above; conditions: P. falciparum in erythrocytes, SYBR Green DNA, 72 h; series mostly up to 28.7 µM
Procedure, shortened: as §1

[12] = test system: P94_40; assay: as above; conditions: P. falciparum in erythrocytes, SYBR Green DNA, 72 h; series mostly up to 28.7 µM
Procedure, shortened: as §1

[13] = test system: PAD; assay: as above; conditions: P. falciparum in erythrocytes, SYBR Green DNA, 72 h; series mostly up to 28.7 µM
Procedure, shortened: as §1

[14] = test system: PC15; assay: as above; conditions: P. falciparum in erythrocytes, SYBR Green DNA, 72 h; series mostly up to 28.7 µM
Procedure, shortened: as §1

[15] = test system: PC26; assay: as above; conditions: P. falciparum in erythrocytes, SYBR Green DNA, 72 h; series mostly up to 28.7 µM
Procedure, shortened: as §1

[16] = test system: PC49; assay: as above; conditions: P. falciparum in erythrocytes, SYBR Green DNA, 72 h; series mostly up to 28.7 µM
Procedure, shortened: as §1

[17] = test system: SC27B; assay: as above; conditions: P. falciparum in erythrocytes, SYBR Green DNA, 72 h; series mostly up to 28.7 µM
Procedure, shortened: as §1

[18] = test system: TAB109; assay: as above; conditions: P. falciparum in erythrocytes, SYBR Green DNA, 72 h; series mostly up to 28.7 µM
Procedure, shortened: as §1

[19] = test system: TAB113; assay: as above; conditions: P. falciparum in erythrocytes, SYBR Green DNA, 72 h; series mostly up to 28.7 µM
Procedure, shortened: as §1

[20] = test system: TAB165; assay: as above; conditions: P. falciparum in erythrocytes, SYBR Green DNA, 72 h; series mostly up to 28.7 µM
Procedure, shortened: as §1
Also: nearly all actives have a fitted effect of over 60% in size.
Potency is read from the fitted curve at half-maximal effect.

[Cl][In]([Cl])[Cl]
active: Potency [1] 2.51 µM | Potency [2] 10 µM | Potency [3] 7.57 µM
inactive: max response [4] 1.84%

O=C1Nc2ccc(Cl)cc2[C@@](C#CC2CC2)(C(F)(F)F)O1
inactive: max response [5] -9.32% and 4.5% | outcome [6]

C[C@](N)(Cc1ccc(O)cc1)C(=O)O
inactive: Potency [7] | Potency [8] | Potency [9] | Potency [1] | Potency [10] | Potency [11] | Potency [2] | Potency [12] | Potency [13] | Potency [14] | Potency [15] | Potency [16] | Potency [17] | Potency [18] | Potency [19] | Potency [20] | Potency [3]

NC1[C@H]2CN(c3nc4c(cc3F)c(=O)c(C(=O)O)cn4-c3ccc(F)cc3F)C[C@@H]12 (stereo partly specified)
active: Potency [4] 15 µM

CCCn1cnc2c1c(=O)n(CCCCC(C)=O)c(=O)n2C
inactive: Potency [7] | Potency [9] | Potency [10] | Potency [11] | Potency [12] | Potency [13] | Potency [14] | Potency [15] | Potency [16] | Potency [17] | Potency [18] | Potency [19] | Potency [20] | max response [5] -5.12% | max response [4] -11.1% | max response [6] -0.92%
active: Potency [3] 15.1 µM

CC1=C(CC(=O)O)c2cc(F)ccc2/C1=C\c1ccc(S(C)=O)cc1 (stereo unspecified)
inactive: Potency [7] | Potency [8] | Potency [9] | Potency [10] | Potency [11] | Potency [2] | Potency [12] | Potency [13] | Potency [14] | Potency [15] | Potency [16] | Potency [17] | Potency [18] | Potency [19] | Potency [20] | outcome [6]

CSc1ccc2c(c1)C(N1CCN(C)CC1)Cc1ccccc1S2 (stereo unspecified)
active: Potency [8] 13.5 µM | Potency [1] 8.91 µM | Potency [2] 11.2 µM | Potency [20] 12.6 µM | Potency [3] 5.36 µM | Potency [4] 16.8 µM
inactive: Potency [7] | Potency [9] | Potency [10] | Potency [14] | Potency [16] | outcome [6]

OCc1cc(C(O)CNCCCCCCOCCCCc2ccccc2)ccc1O (stereo unspecified)
active: Potency [8] 9.53 µM
inactive: Potency [7] | Potency [9] | Potency [10] | Potency [11] | Potency [12] | Potency [13] | Potency [16] | Potency [17] | Potency [19] | max response [5] -15.6% | max response [6] 2.23%

CCN(CC)CCNC(=O)c1c(C)[nH]c(/C=C2\C(=O)Nc3ccc(F)cc32)c1C
active: Potency [8] 7.57 µM | Potency [9] 8.91 µM | Potency [1] 3.98 µM | Potency [11] 8.91 µM | Potency [2] 6.31 µM | Potency [12] 7.94 µM | Potency [13] 5.01 µM | Potency [14] 8.91 µM | Potency [15] 5.36 µM | Potency [17] 12.6 µM | Potency [18] 8.91 µM | Potency [19] 10 µM | Potency [20] 7.08 µM | Potency [3] 4.26 µM | Potency [4] 8.41 µM

C=Cc1c(C)c2cc3[nH]c(cc4nc(cc5nc(cc1[nH]2)C(C)=C5CCC(=O)O)C(CCC(=O)O)=C4C)c(C)c3C=C
inactive: Potency [7] | Potency [8] | Potency [9] | Potency [1] | Potency [10] | Potency [11] | Potency [2] | Potency [12] | Potency [13] | Potency [14] | Potency [15] | Potency [16] | Potency [17] | Potency [18] | Potency [19] | Potency [20] | Potency [3] | max response [4] -10.7% | outcome [6]

CNCCC(Oc1ccc(C(F)(F)F)cc1)c1ccccc1 (stereo unspecified)
active: Potency [8] 13.5 µM | Potency [1] 7.94 µM | Potency [20] 11.2 µM | Potency [3] 3.79 µM
inactive: Potency [7] | Potency [9]
